# Screen size: about 48,000 compounds; about 13,000 (27%) showed an effect of 50% or more. This is one part of the list.
# Test system: Wolbachia pipientis
# Assay: Anti-Wolbachia Cell-Based Screen
# Type: functional
# Design: scale not given: in the data most compounds retested in dose-response had high values
# Conditions: 5 µM
row,SMILES,Percent Effect [%]
1,Cc1cccc(NS(=O)(=O)c2cc3c(c(C(=O)O)c2)OCCO3)c1,105.7
2,COCc1cnc2n1CCN(C1CCC1)C2C.O=C(O)C(F)(F)F (stereo not given),11.12
3,O=C(O)c1ccc(N2CCC(Oc3cccc(F)c3)CC2)nc1,7.42
4,COc1ccc(-n2nc(C(C)C)nc2Cn2cncn2)cc1,2.008
5,CC(C1CCN(Cc2c(Cl)cncc2Cl)CC1)N1CCOCC1 (stereo not given),1.146
6,Cn1cc(CN2C[C@@H]3COC[C@]3(C(=O)NCc3ccccn3)C2)cn1.O=C(O)C(F)(F)F.O=C(O)C(F)(F)F,-3.108
7,O=C1CN(Cc2ccc(-c3ccccc3C(=O)O)cc2)CCN1,3.495
8,OC1CCCOC12CCN(CCCOc1ccccc1F)CC2 (stereo not given),114.2
9,CCOCCCC(=O)Nc1c(-c2ccc(F)cc2)ncn1C,-11.11
10,COCCC1(CO)CCCN(Cc2ccncc2)C1 (stereo not given),-9.658
11,COC(=O)CC(c1ccc(OC)c(OC)c1)c1oc(C)cc(=O)c1O (stereo not given),10.24
12,NC(=O)C1CCN(CC(=O)N2CCCC2c2ccsc2)CC1 (stereo not given),-14.97
13,Cc1cncc(C(=O)N2CCC3(CC2)C(=O)Nc2ccccc23)c1,-7.764
14,CCN(CC)CCC(=O)NCc1cc2n(n1)CCN(C(=O)N(C)C)C2,-4.405
15,O=C1NCC2(CCCN(C(=O)c3ccc4c(c3)OCCO4)CC2)O1 (stereo not given),12.75
16,CCCc1cc(C(=O)NCCN2C(=O)c3ccccc3C2=O)[nH]n1,-4.22
17,c1cnc(NCc2n[nH]c3c2CCN(Cc2cccnc2)C3)nc1,-6.284
18,CC1c2ncc(COc3cccnc3)n2CCN1Cc1ccco1 (stereo not given),103.4
19,Cc1ccc(-c2nc(CCNC(=O)CCN3CCOC3=O)co2)cc1,4.701
20,NC(=O)NC1CCN(Cc2ccc3c(c2)CCC3)CC1,-13.21
21,CCn1cnnc1CNC(=O)N1CCN(CC(C)C)CC1,151.2
22,COCc1cccc(NC(C(N)=O)c2ccc(Br)cc2)c1 (stereo not given),31.5

row,SMILES,Percent Effect [%]
1,CC(=O)NCCn1ccc(-c2ccccn2)n1,104.5
2,CCCN(C)c1ccc(C(=O)Nc2c(C)nn(C(C)C)c2C)cc1,9.882
3,O=C(O)C(F)(F)F.O=C(O)C(F)(F)F.O=C(O)C(F)(F)F.O=C(O)C(F)(F)F.c1ccc(CN2CCc3c(COCc4ccncc4)cncc3C2)nc1,100.9
4,CCS(=O)(=O)NC1CCCN(c2cc(C)ccc2F)C1=O (stereo not given),-7.776
5,COCCN1CCC(CN(Cc2ccncc2)C2CCCCC2)CC1,-7.976
6,Cc1ccc(CN2CC3(CCN(C(=O)c4cscn4)C3)C2)s1.O=C(O)C(F)(F)F,-3.969
7,CNc1cc(CCNC(=O)C2CCCC2)nc(-c2ccccn2)n1,117
8,O=C(NCc1ccccc1F)NCC(O)c1cccc(F)c1 (stereo not given),109.5
9,CC(=O)N1CCC(c2nccnc2-c2ccc(F)c(F)c2)CC1,101.1
10,Cc1noc(C)c1CC(=O)N1CCCC(c2noc(C(C)C)n2)C1 (stereo not given),-25.9
11,O=C(Nc1ccccc1)C1CCN(C(=O)COc2ccccc2F)CC1,17.88
12,Cc1cc(C(=O)N2CCc3nc(N4CCOCC4)nc(C)c3C2)c(C)o1.O=CO,94.45
13,CC(CO)NC(=O)c1ccc2[nH]/c(=N\S(C)(=O)=O)sc2c1 (stereo not given),96.98
14,CC(C)c1nc(CN(C)C(=O)CCNC(=O)c2ccccc2F)no1,-5.471
15,CCN1CCCC(NC(=O)c2ccc(C)[nH]c2=O)C1 (stereo not given),104.5
16,Cn1cnc(S(=O)(=O)N2C[C@@H]3CC[C@H](C2)N(Cc2cscn2)C3=O)c1,-55.67
17,O=C(O)C1(Oc2cccc(F)c2)CCN(C2CCOCC2)CC1,114
18,O=C(N1CCCO1)[C@@]12CCO[C@@H]1CCN(Cc1cccs1)C2.O=C(O)C(F)(F)F,96.37
19,O=C(c1cccnc1)N1CCCC1c1nc(O)cc(-c2ccccn2)n1 (stereo not given),120.2
20,CC(NC(=O)NCc1ccoc1)c1ccc2c(c1)CCC(=O)N2 (stereo not given),-4.231
21,O=C(c1cnc(-c2ccccc2)nc1)N1CCOC2(CCCC2)C1,-7.447
22,Cc1noc(C2CN(S(=O)(=O)C3CC3)Cc3ccnn3C2)n1 (stereo not given),-3.92

row,SMILES,Percent Effect [%]
1,CN(C)C(C(=O)NCCS(=O)(=O)N(C)C)c1cccc(F)c1 (stereo not given),-10.76
2,COC(=O)CN(Cc1ccccc1C)C(=O)CCNC(=O)C(C)(C)C,10.54
3,CCc1nnc(SC2CCN(c3ccccc3F)C2=O)n1C (stereo not given),-9.884
4,CNc1cc(CCNC(=O)CC(C)C)nc(-c2ccccn2)n1,101.5
5,Cc1cc(SC(C)(C)C)ccc1NC(C)C(=O)NC(N)=O (stereo not given),0.5682
6,Cc1ccc(N2CCCC(NC(=O)C(C)(C)C#N)C2=O)cc1 (stereo not given),-7.395
7,COCCn1ccc2ccc(NC(=O)NCc3noc(C)n3)cc21,-17.56
8,CC(C)n1nc(CN2CCCC2=O)c2c1CN(C(=O)c1ccco1)C2,113.5
9,COCC1CN(Cc2ccc(C)o2)Cc2nnn(CC3CC3)c21.O=C(O)C(F)(F)F (stereo not given),-2.139
10,OCC1(CCOc2ccccc2)CCN(c2ccc(Cl)cn2)CC1,-3.583
11,Cc1nc(COCc2cnc3n2CCN(C)C3C)cs1.O=C(O)C(F)(F)F (stereo not given),0.7983
12,CCn1c(CC2CCN(C(=O)c3cc(C(C)C)nn3C)CC2)n[nH]c1=O,0.9199
13,CC(C)c1nsc(N2CCc3sccc3C2)n1,-3.315
14,COCCCN1CC2(CCCCN2C(C)=O)CC1=O (stereo not given),3.783
15,CCc1ncnc(N2CCOCC2CCO)c1F (stereo not given),97.7
16,CCCN(Cc1cnn(C)c1)S(=O)(=O)c1ccc(F)c(C#N)c1,88.2
17,CN(C)S(=O)(=O)N1CC[C@]2(C[C@H](Oc3cccnc3)CO2)C1.O=C(O)C(F)(F)F,-11.38
18,O=S(=O)(CCCn1cncn1)Cc1ccc(F)cc1Cl,8.322
19,Cc1ccc(C(=O)N2CCc3ccc(=O)n(CCN(C)C)c3CC2)o1.O=C(O)C(F)(F)F,107.1
20,Cc1nc(CN(C)C(=O)c2cc(C)sc2NC(=O)C(C)(C)C)no1,-2.602
21,Cc1ccnc(C(NC(=O)c2ncoc2C)C2CC2)n1 (stereo not given),-4.451
22,CNC(=O)[C@@]12CCO[C@@H]1CCN(Cc1cccc(C)c1)C2.O=C(O)C(F)(F)F,5.352

row,SMILES,Percent Effect [%]
1,Cc1nc2ccccn2c1CN1C[C@@H](CN2CCOCC2)[C@@H](CO)C1,-3.894
2,CC(C)c1ocnc1C(=O)N1CCCC(c2ccn[nH]2)C1 (stereo not given),-7.734
3,Cc1nnsc1CN(C)C(=O)c1ccc(CSc2nnc[nH]2)o1,17.62
4,COCCOc1ncccc1CNCc1c(C)nn(C)c1N(C)C,5.631
5,Cc1ccc(CN2CC[C@@H]3O[C@@H](C(=O)N4CCN(C)CC4)C[C@@H]32)cc1.O=C(O)C(F)(F)F.O=C(O)C(F)(F)F,117.4
6,O[C@@H]1C[C@H]2CN(CC3CCCCC3)[C@H](Cc3ccccc3)CN2C1,87.27
7,CN1CCN(C(=O)NC2CC2)Cc2cccnc21.O=C(O)C(F)(F)F,-1.72
8,Cc1ccsc1CN(C)c1cc(N2CCOCC2)ncn1,-30.66
9,COCc1csc(NC(=O)NCc2ccccn2)n1,11.42
10,O=C1NCC2(CCCN(Cc3ccc(F)cc3)C2)Oc2ccccc21 (stereo not given),110.4
11,CN1CCOC(C(=O)N2CCOC3(CCCC3)C2)C1 (stereo not given),0.3314
12,Cc1cccc(N2CCN(Cc3nc(CC4CC4)no3)CC2)n1,-32.1
13,O=C(c1coc2ccccc12)N1CCCC1,2.375
14,CS(=O)(=O)N1CC2(CCN(CC3CCCCC3)C2)Cc2ccccc21 (stereo not given),112.5
15,O=C(O)C(F)(F)F.O=C(c1ccccc1)N1CCO[C@@H]2CN(c3ncccn3)C[C@@H]2C1,5.105
16,CC(C)OCCOCc1cccc(NC(=O)NCCn2ccnc2)c1,1.646
17,CCc1nnsc1C(=O)NCCC1CCCN(C(C)C)C1 (stereo not given),8.592
18,Cc1cc(C)nc(N2CCC(c3nnc(CN(C)C)n3C3CC3)CC2)n1,-32.06
19,Cc1nc(N2CCCC2)nc2c1CCN(C(=O)N1CCCC1)CC2,98.24
20,Cn1ccnc1-c1noc(NCc2ccc3c(c2)OCCO3)n1,-0.6068
21,Nc1ccc(C(=O)N2CCC(Oc3cccc(C(F)(F)F)c3)CC2)cn1,-4.227
22,O=C(C[C@H]1[C@H]2CN(c3ncccn3)C[C@@H]12)Nc1cccnc1.O=C(O)C(F)(F)F.O=C(O)C(F)(F)F,-0.113

row,SMILES,Percent Effect [%]
1,O=C(NC[C@H]1OC[C@@H](NC2CCC(F)(F)CC2)[C@@H]1O)c1cccs1,-23.1
2,CN(C)CC(=O)N1CCc2sc(C(=O)N3CCOCC3)cc21,66.53
3,CSCC[C@@H](CO)Nc1ccc(-c2nc(-c3ccccc3F)no2)cn1,-8.084
4,Cc1nc(CN2C[C@@H]3CN(C(=O)c4ccoc4C)C[C@@H]3C2)cs1,104.4
5,O=C(O)C(F)(F)F.O=C(c1ccco1)N1C[C@@H]2CN(c3ccccn3)C[C@@H]2C1,-23.25
6,COc1ccc(C(CO)NC(=O)Nc2cccc(F)c2)cc1 (stereo not given),-21.51
7,CS(=O)(=O)N1CCOCC2(CN(Cc3ccco3)CCO2)C1.O=C(O)C(F)(F)F (stereo not given),-8.773
8,Cc1cnn(CCNCc2c(C)nn(CCO)c2C)c1,8.317
9,NC(=O)c1cc2c(nc1-c1ccc3c(c1)CCO3)CCC2,1.16
10,O=C(c1ccccn1)N1C[C@@H]2CC[C@H](C1)N(C(=O)CCC(F)(F)F)C2,-20.57
11,Cc1occc1C(=O)N1CCC2(CCCN(Cc3cccs3)C2)C1.O=C(O)C(F)(F)F (stereo not given),-3.04
12,Cc1cc2ccccc2n1CCC(=O)N1CCCC1Cn1cccn1 (stereo not given),-4.808
13,CC(CN(C)C(=O)c1cn(C)nc1-c1ccc(F)cc1F)C(=O)O (stereo not given),-1.433
14,Cc1nn(C)c2nc(N(C)CCN(C)C3CCCC3)sc12,-5.269
15,CN(C1CCN(c2ccccn2)CC1)S(=O)(=O)c1ccccc1F,-17.13
16,COc1ccc(C)c2c1N(C(=O)c1ccc3nnc(C)n3c1)CCC2,-2.27
17,CNC(=O)Cc1ccc(-n2ccnc2-c2ccc(C(=O)O)s2)cc1,-11.42
18,CN(c1ncc(S(N)(=O)=O)s1)C1CCc2ccccc21 (stereo not given),0.8223
19,CC(C)CCN1CCC2(CC1)NCc1ccccc1NC2=O,110.4
20,CN(CCn1cccn1)c1cc(C(F)(F)F)nc(-c2cccnc2)n1,-9
21,CN(C)c1ccc(NC(=O)CN2CCS(=O)(=O)CC2)cn1,10.44
22,CCOC1CCCN(C(=O)NCCc2ccn(-c3ccccc3)n2)C1 (stereo not given),9.361
